Screening data (PubChem)
HCMV antiviral – inhibitors of human cytomegalovirus | 4.5% of 410,000 active | HFF cells, HCMV-luciferase reporter, 72 h; hits give low values | activity change, negative = inhibition, % at 57.5 µM; in the data active means activity change below about -60%; inconclusive means no clear call, values can overlap the other calls; inactive means above about -39%
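Two compound doses tested in HFFs infected with HCMV-luciferase, MOI 1 PFU/cell, 72 h at 37C. Lysate luminescence read with OneGlo; data normalized against buffer-only and 10uM Salinomycin inhibitor controls.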
LASV entry inh – Lassa virus entry inhibition. 1.2% of 300,000 active. Lassa virus pseudotype entry inhibition, cell reporter. Potency, µM (top dose mostly 37.9 µM), for inactives: top-dose activity change, negative = inhibition, most hits filed as inhibitors; calls by dose curve; tested in HEK293 cells; further: potency means the concentration at half of the fitted maximal effect; nearly all actives have a fitted effect of over 50% in size
Marburg entry inh – blocks Marburg virus binding to or entry into cells; Marburg virus pseudotyped entry inhibition, cell reporter; Potency, µM (top dose mostly 37.8 µM), for the others: top-dose activity change, negative = inhibition, hits mostly inhibitors; 1.8% of 300,000 active; AID 540276; calls by dose curve; tested in HEK293 cells; further: potency means the concentration at half of the fitted maximal effect
Vaccinia mCherry – inhibitors of vaccinia virus infection (mCherry reporter signal); Potency, µM (series often up to 36.5 µM), without a hit: at the top dose activity change, negative = inhibition, actives largely listed as inhibitors; Vaccinia virus mCherry reporter infection, fluorescence; 0.63% of 310,000 active; calls by dose curve; tested in A549 cells; further: potency means the concentration at half of the fitted maximal effect; nearly all actives have a fitted effect of over 35% in size
HCV inh – blocks hepatitis C virus | 3.4% of 340,000 active | AID 651820 | Huh7.5.1 HCVcc-Cre infection, luciferase reporter, 44 h | Potency, µM (doses to about 41.8 µM), for the others: at the highest dose activity change, negative = inhibition, most hits filed as inhibitors; active means well fitted inhibition curve with a large enough effect; inconclusive means small, poorly fitted or top-dose-only effect, or another doubt; inactive means no such curve, though single readings can be large or run the other way; further: potency means the concentration at half of the fitted maximal effect
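1,000 cells/well; 4 h culture; + compound; + HCVcc-Cre (~0.5 moi); 44 h; luciferase substrate, RT 15 min; read 15 sec.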
VACV Venus inh – inhibitors of vaccinia virus (Venus reporter). Vaccinia virus Venus reporter expression, fluorescence. Potency, µM (highest dose often 36.5 µM), for the others: at the top dose activity change, negative = inhibition, hits mostly inhibitors. 0.46% of 330,000 active. AID 720580; calls by dose curve; tested in A549 cells; further: potency means the concentration at half of the fitted maximal effect; nearly all actives have a fitted effect of over 30% in size
Starred values were filed as active, the others as inactive; i = inactive; ? = inconclusive; . = not tested or not shown; [ ] = remark or other dose. Shown are actives, neighbours in structure and some others; about 7.8% of the full set was active somewhere. On the % scale 0 is the no-effect control and ±100 the full control effect.

SMILES | HCMV antiviral | LASV entry inh | Marburg entry inh | Vaccinia mCherry | HCV inh | VACV Venus inh
CC1=CN2C(=N)/C(=C/c3ccc([N+](=O)[O-])o3)C(=O)N=C2S1 | -95.8* | -14.2% | ? | 52.9% | 11.4% | 108.7%
O=[N+]([O-])c1ccc(N/N=C/c2cccnc2)cc1 | 32.2 | -4.7% | -1.1% | i | 11.2µM* | -8.6%
Cc1cccc(-c2cc(C(=O)N/N=C/c3cccnc3)c3ccccc3n2)c1 | 8.6 | -8.8%[46.1 µM] | ? | ? | -14.5% | 14.2%
CN1CCN(CCC(=O)N2c3ccccc3Sc3ccc(C(F)(F)F)cc32)CC1 | -27.3 | -7.6% | ? | -18.5% | 5.62µM* | -27.3%
COc1ccc(CNc2nccs2)cc1OC | 8.5 | 0.6% | 3.3% | i | -19.2% | -9.6%
Cc1nc2cc(NC(=O)[C@@H]3C[C@@H](Sc4ccccn4)CN3Cc3ccc(F)cc3F)ccc2s1 | . | . | . | -14.8% | . | 0.1%
CCN(CC)S(=O)(=O)c1cc([N+](=O)[O-])ccc1NNC(=O)Nc1ccc(Cl)c(Cl)c1 | -92.8* | -8.0% | ? | ? | ? | 15.8µM*
CC(=O)SC1CC2=CC(=O)CC[C@]2(C)C2CC[C@@]3(C)C(CC[C@@]34CCC(=O)O4)C12 (stereo partly specified) | . | ? | 5.2% | . | . | .
Cc1ccc(OCC(=O)NC(=S)Nc2cccc(NC(=O)c3ccccc3)c2)cc1 | 28.7 | -26.4% | ? | i | 0.8% | -12.7%
CC(C)CNC(=O)c1ccc(COc2ccc(Cl)cc2Cl)o1 | -14.3 | 11.2µM* | -16.5% | -10.9%[1.46 µM] | 12.6µM* | ?
CCN(CC(=O)Nc1ccccc1C(F)(F)F)C(=O)c1ccccc1Cc1ccccc1 | 0.7 | 11.2µM* | ? | i | -16.1% | -14.6%
COCCN(CCOC)c1nc(-c2ccccc2)nc2ccccc12 | -36.1 | . | . | . | ? | .
COC(=O)[C@@H]1CC[C@H](C)[C@@H](c2ccc(C)cc2)N1C(=O)c1ccc(C=NO[C@@H](C)c2cc(-c3c(C)cc(C)cc3C)no2)cc1 | . | . | 6.5%[14.2 µM] | . | . | .
Cc1ccc(-c2nnc(Nc3ccc(CC(N)=O)cc3)c3ccccc23)cc1S(=O)(=O)NCCO | 15.9 | . | . | . | 8.5% | .
Cc1noc(C)c1S(=O)(=O)N(CC(=O)NCCc1ccc(Cl)cc1)c1ccc(C(C)C)cc1 | 5.1 | 24.3%[46.1 µM] | ? | -4.2% | . | 5.1%
OC(CN1CCN(Cc2ccc3c(c2)OCO3)CC1)c1c[nH]c2ccccc12 (stereo unspecified) | -87.7* | ? | -28.0% | -9.9% | ? | -13.1%
COc1cc(C(C(=O)NC2CCCC2)N(Cc2ccco2)C(=O)c2snc(C(N)=O)c2N)cc(OC)c1OC (stereo unspecified) | 18.5 | -3.4% | -8.8%[46.1 µM] | -25.1% | -11.6% | -22.4%
COc1ccc(-c2nc(-c3ccccc3)c(-c3ccc(O)cc3)[nH]2)cc1 | 46.7 | -0.7%[46.1 µM] | -16.8%[46.1 µM] | ? | . | -21.6%
O=C(NCCn1ccc2ccccc21)c1cccc([N+](=O)[O-])c1 | -80.2* | 4.3% | 9.2%[46.1 µM] | -12.2% | -21.2% | -16.8%
COc1ccccc1COCC(O)CN1CCN(S(=O)(=O)c2cccc(F)c2)CC1 (stereo unspecified) | 33.3 | . | . | . | 4.6% | .
COc1ccc(CNc2nc3ccccc3s2)cc1OC | 63.4 | -20.0%[46.1 µM] | ? | i | 11.2µM* | -0.8%
COc1cc(NC(=O)C2=C(N3CCOCC3)/C(=C\c3ccc(N(C)C)cc3)CCC2)cc(OC)c1OC | -90.6* | ? | ? | ? | 6.31µM* | ?
CCOC(=O)Cc1csc(NC(=O)c2ccc(N3CCOCC3)cc2[N+](=O)[O-])n1 | 18.2 | . | . | . | 11.2µM* | .
O=C(Nc1ccc(Cl)c(S(=O)(=O)N2CCCCC2)c1)c1cnccn1 | -2.7 | . | . | . | -8.4% | .
Cc1ccc(S(=O)(=O)Nc2cccc(-c3ccc(N4CCC(C)CC4)nn3)c2)s1 | 38.5 | -28.9%[46.1 µM] | . | -19.4% | . | -11.5%
SMILES | HCMV antiviral | LASV entry inh | Marburg entry inh | Vaccinia mCherry | HCV inh | VACV Venus inh
O=C(Nc1ccccn1)c1ccc(Cl)c(S(=O)(=O)N2CCCC2)c1 | -11.5 | -15.7% | 10.9%[46.1 µM] | -4.8% | -1.5% | -1.4%
CCN1/C(=C/c2ccc3cc(C)ccc3[n+]2CC)Sc2ccc3sccc3c21 | . | . | . | -13.9% | 3.55µM* | 37.7%
O=C(CSc1nc(=O)n(CCN2CCOCC2)c2c1CCC2)Nc1ccc(Cl)c(Cl)c1 | 46.2 | 16.3%[46.1 µM] | . | -17.3%[7.34 µM] | . | -15.2%[7.34 µM]
COc1ccc(C)cc1NS(=O)(=O)c1ccc2oc(=O)c3ncn(C)c3c2c1 | 3.4 | -8.5%[46.1 µM] | . | -8.7% | . | -0.6%
CC(=O)NC(NC(=S)Nc1ccc(S(N)(=O)=O)cc1)C(Cl)(Cl)Cl (stereo unspecified) | 18.2 | . | . | . | 13.2% | .
Cc1noc(C)c1CC(=O)NCC1Cc2cc(-c3cccc(OC(F)(F)F)c3)ccc2O1 (stereo unspecified) | . | . | . | -24.2% | . | -16.1%
CCc1cccc(C)c1NC(=O)COC(=O)c1cc([N+](=O)[O-])ccc1N1CCOCC1 | -12.4 | -17.9% | ? | -16.3% | 10µM* | 3.0%
CCN(CC)CCCN(c1ccccc1)C1Cc2ccccc2C1 | -12.4 | ? | 6.51µM* | . | . | .
O=C(Nc1nc(-c2ccc(S(=O)(=O)N3CCOCC3)cc2)cs1)c1ccccc1 | -91.5* | ? | 3.98µM* | -21.2% | 7.94µM* | -20.7%
Cc1ccc(N2CCN(C(=O)c3ccccc3NC(=O)c3ccccc3C(=O)O)CC2)cc1 | -103.0* | ? | 10.7% | -10.7% | 21.2% | -3.9%
C[C@H]1C=CC(=O)O[C@H]1c1ccccc1 | -77.4* | . | . | ? | 14.8% | 3.16µM*
COc1cc2ccccc2cc1C(=O)N(CCN(C)C)c1nc2ccc(C)cc2s1 | -7.7 | ? | 4.47µM* | -5.0% | 6.31µM* | -24.5%
O=C(C[n+]1ccccc1)N/N=C/c1cc(Br)ccc1F | -98.8* | 15.0% | 0.0% | -4.6% | 3.7% | -1.2%
O=C(CCCc1nc(-c2ccccc2)no1)NC1CCCC1 | 10.8 | 13.8%[46.1 µM] | -9.8%[46.1 µM] | -12.6% | 0.8% | -4.2%
CCNC(=O)C1CCCN(C(=O)c2cc(F)cc(F)c2)CC1 (stereo unspecified) | -92.7* | . | . | i | . | 3.4%
CC(=O)c1c(C(C)=O)c(C)n(-c2nc(-c3ccc(Br)cc3)c(C)s2)c1C | ? | 16.4µM* | ? | . | ? | .
CC(C)(C)C(=O)Nc1ccc(-c2nc3ccccc3s2)cc1 | -103.1* | ? | ? | -7.8% | . | -7.4%
Cc1noc2ncnc(N3CCN(c4ccc(F)cc4)CC3)c12 | -67.6* | -2.9% | -20.5% | . | -23.1% | .
CCCCN(CCCC)c1nc(-c2ccncc2)nc2ccccc12 | -70.0* | . | . | . | -0.3% | .
Cc1cc(Br)ccc1NC(=O)CCS(=O)(=O)c1cccc2nsnc12 | -23.9 | 18.8%[46.1 µM] | 12.2%[46.1 µM] | -2.1% | . | -7.0%
Cc1ccc(C)c2c3c([nH]c12)-c1nonc1CC3 | -8.4 | -8.4% | 9.5% | . | 10µM* | -10.8%
